Experimental data taken from PubChem BioAssay AID2546 (National Center for Advancing Translational Sciences (NCATS), 2010).
Among all 310,000 compounds or so, about 11,000 (3.5%) were called active. A call without a number means that no potency is given here. Not shown: some 8% with an inconclusive outcome. The call rests on the fitted dose curve; in most records, active means well fitted inhibition curve with a large enough effect; inconclusive means small, poorly fitted or top-dose-only effect, or effect the other way; inactive means flat fitted curve, though single readings scatter. Many of the other results were omitted from the sample, so actives are more common in it than they were.

Assay: VP16 counterscreen qHTS for inhibitors of ROR gamma transcriptional activity;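 further: Gal4-VP16 expression switched on by copper sulfate through the metallothionein promoter; nearly all actives have a fitted effect of over 50% in size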
Conditions: Drosophila S2 Gal4-VP16 UAS-luciferase, luminescence, 20 h; series mostly up to 53.6 µM
Potency means the concentration at half of the fitted maximal effect.

Row | Compound | Potency | activity, negative = inhibition
1 | O=c1oc2ccccc2c(O)c1C(c1ccccc1O)c1c(O)c2ccccc2oc1=O | inactive | –
2 | Clc1ccc([C@@H]2C[C@H]3CC[C@@H]2N3)cn1 | inactive | –
3 | CCCCCn1c(=O)c(C(=O)Nc2c(C)n(C)n(-c3ccccc3)c2=O)c(O)c2ccccc21 | inactive | –
4 | O=C1NC(=O)N(c2ccccc2)C(=O)/C1=C/c1ccc([N+](=O)[O-])s1 | inactive | –
5 | C[C@H]1C/C=C/[C@@H]2[C@@H]3O[C@]3(C)[C@@H](C)[C@H]3[C@H](Cc4ccccc4)NC(=O)[C@]32OC(=O)O/C=C/[C@](C)(O)C1=O | inactive | –
6 | Fc1ccc(C(OCCN2CCN(C/C=C\c3ccccc3)CC2)c2ccc(F)cc2)cc1 | 15.8 µM (active) | –
7 | C[C@]12O[C@H](C[C@@]1(O)C(=O)O)n1c3ccccc3c3c4c(c5c6ccccc6n2c5c31)CNC4=O | inactive | –
8 | N[C@H](Cc1o[nH]c(=O)c1Cl)C(=O)O | inactive | –
9 | CC(C)(c1ccc(OC[C@@H]2CO2)cc1)c1ccc(OC[C@H]2CO2)cc1 | inactive | –
10 | CN[C@@H]1C[C@H]2O[C@@](C)([C@@H]1OC)n1c3ccccc3c3c4c(c5c6ccccc6n2c5c31)C(=O)NC4 | – | -1.08% [at 10 µM] (inactive)
11 | N#Cc1cc(Br)c(O)c(Br)c1 | inactive | –
12 | c1ccc(CCCCN2CCC(c3ccccc3)CC2)cc1 | inactive | –
13 | Nc1ccc(-c2ccc(N)c(N)c2)cc1N | inactive | –
14 | CC[N+](C)(CC)CCC[n+]1c(-c2ccccc2)c2cc(N)ccc2c2ccc(N)cc21 | 2.51 µM (active) | –
15 | CC1=CC(=O)C2=C(C)C[C@H](O)[C@H]3[C@H](C)C(=O)O[C@@H]3C12 (stereo not given in full) | inactive | –
16 | C1CC[C@H]([C@@]23C[C@H](C[C@H]4CCCN[C@H]42)[C@@H]2CCCCN2C3)NC1 | inactive | –
17 | CC[C@H]1CN2CCc3cc(OC)c(OC)cc3[C@@H]2C[C@@H]1C[C@H]1NCCc2cc(OC)c(OC)cc21 | 1.26 µM (active) | –
18 | CCCCCn1c(=O)c(C(=O)NCc2ccccn2)c(O)c2ccccc21 | 17.8 µM (active) | –
19 | N#Cc1c(Cl)c(Cl)c(Cl)c(C#N)c1Cl | 1.78 µM (active) | –
20 | ClCCBr | inactive | –
21 | C=CCSSCC=C | inactive | –
22 | CC(C)(C)C(O)(CCc1ccc(Cl)cc1)Cn1cncn1 (stereo not given) | inactive | –
23 | CCCCC/C=C\C/C=C\C/C=C\C/C=C\CCCCCC(=O)NCCO | inactive | –
24 | C[C@@H]1C[C@@H]2O[C@H]2/C=C\C=C\C(=O)Cc2c(Cl)c(O)cc(O)c2C(=O)O1 | 12.6 µM (active) | –
25 | N[C@H](C(=O)O)c1cc(=O)[nH]o1 | inactive | –
26 | C[C@H]1CC[C@@]2(NC1)O[C@@H]1C[C@H]3[C@@H]4CC=C5C[C@@H](O)CC[C@]5(C)[C@@H]4CC[C@]3(C)[C@@H]1[C@@H]2C | inactive | –
27 | CN(C)C[C@H]1CCCC[C@]1(O)c1cccc(O)c1 | inactive | –
28 | Cc1cccc([C@H](C)c2cnc[nH]2)c1C | inactive | –
29 | O=C1CCc2cccc3c2N1CC3 | inactive | –
30 | CN1CCCC(=C(c2cccs2)c2cccs2)C1 | inactive | –
